Assay outcomes deposited in PubChem by National Center for Advancing Translational Sciences (NCATS).
TDP1 cell CPT = growth inhibition of DT40 Tdp1-/-;hTDP1 cells with camptothecin (screen for TDP1 inhibitors). Potency, µM (titrated, usually from 46.2 µM), usual class: inhibitors. chicken DT40 Tdp1-/-;hTDP1 cells + 20 nM CPT, ATP luminescence, 48 h. AID 686979. 420,000 tested, 12% active; note: nearly all actives have a fitted effect of over 55% in size
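Cell growth measured by CellTiter-Glo luminescence after a minimum 48 h, 37 C compound exposure with 20 nM CPT in Tdp1-knockout DT40 cells stably expressing hTDP1, seeded 400/well; qHTS titration format.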
RORgamma inh = inhibitors of mouse ROR gamma transcriptional activity | P51450 | Drosophila S2 Gal4-RORgamma UAS-luciferase reporter, 20 h | Potency, µM (titrated, usually from 53.6 µM), actives largely listed as inhibitors | 310,000 tested, 5.4% active | AID 2551; note: nearly all actives have a fitted effect of over 60% in size
Target sequence (P51450 whole entry, looked up, the tested form may be a part): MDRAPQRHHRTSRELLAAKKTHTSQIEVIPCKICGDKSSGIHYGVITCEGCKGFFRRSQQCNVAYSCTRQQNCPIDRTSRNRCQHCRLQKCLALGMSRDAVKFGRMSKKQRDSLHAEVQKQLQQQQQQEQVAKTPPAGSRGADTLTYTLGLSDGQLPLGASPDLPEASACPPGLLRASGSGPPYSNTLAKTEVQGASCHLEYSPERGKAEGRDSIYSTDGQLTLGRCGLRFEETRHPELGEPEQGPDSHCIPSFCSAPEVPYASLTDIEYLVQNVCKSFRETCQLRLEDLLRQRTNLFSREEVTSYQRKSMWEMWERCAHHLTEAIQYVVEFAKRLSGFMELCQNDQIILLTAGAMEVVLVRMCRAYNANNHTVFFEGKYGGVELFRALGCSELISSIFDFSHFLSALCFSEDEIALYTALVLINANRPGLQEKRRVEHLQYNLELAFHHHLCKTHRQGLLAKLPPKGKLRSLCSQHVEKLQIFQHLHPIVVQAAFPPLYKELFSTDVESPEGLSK
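Luciferase reporter read in Schneider cells carrying Gal4-RORγ (mouse) and UAS-Photinus luciferase; cells given compound 1 h before 700 uM copper sulfate induction, then incubated 20 h at ambient temperature.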
IL1B secr inh = inflammasome signaling inhibition, IL-1 beta readout; 360,000 tested, 4.7% active; THP-1 LPS/ATP IL-1B secretion, AlphaLISA, 16 h; hits give low values; activity change, % at 57.5 µM; in the data active = activity change below about -50%; inconclusive = mostly about -30% to -49%
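Secreted IL-1B measured by AlphaLISA bead assay after 16 h compound exposure of THP-1 cells; compounds (final up to 57.5 uM) added 1 h before LPS (250 ng/mL) and ATP (1.25 mM) stimulation; lower signal means less secretion.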
TDP1 cell noCPT = qHTS for Inhibitors of human tyrosyl-DNA phosphodiesterase 1 (TDP1): qHTS in cells in absence of CPT. DT40 Tdp1-/- hTDP1 cells, no CPT, ATP luminescence, 48 h. Potency, µM (highest dose often 46.2 µM), usual class: inhibitors. 420,000 tested, 15% active; note: nearly all actives have a fitted effect of over 55% in size
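Chicken DT40 Tdp1-/- cells complemented with human TDP1, screened without camptothecin (DMSO vehicle only), 400 cells/well. Compounds pin-transferred, cells incubated at 37 °C for at least 48 hr. Growth read as ATP-dependent luminescence (CellTiter-Glo, 30 min at RT).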
ELG1 DNA repair = blocks ELG1-dependent DNA repair in HEK293T cells; HEK293T ELG1-luciferase reporter, luminescence, 16 h; DNA damage induced by 5-fluorouridine; Potency, µM (doses to about 46.1 µM), usual class: inhibitors; 330,000 tested, 2.3% active; AID 504467; note: nearly all actives have a fitted effect of over 55% in size
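Quantitative HTS, concentration-response format. 2,000 cells/well co-treated with 5-fluorouridine and compound, 16 hr in 5% CO2 at 37 °C; ONE-Glo luminescence read after 30 min.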
VP16 counter = counter-screen for ROR gamma inhibitors: Gal4-VP16 reporter; Drosophila S2 Gal4-VP16 UAS-luciferase, luminescence, 20 h; Potency, µM (series often up to 53.6 µM), actives largely listed as inhibitors; 310,000 tested, 3.5% active; AID 2546;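 note: Gal4-VP16 expression switched on by copper sulfate through the metallothionein promoter; nearly all actives have a fitted effect of over 50% in size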
A number is an active result; [ ] = another dose, or the depositor's remark. In the library only some 21% were active in any assay of this set; here they are far more common. Unless noted, calls come from the whole dose curve; as a rule, active = well fitted curve in the direction sought with a large enough effect; inconclusive = small, poorly fitted or top-dose-only effect, or another doubt; inactive = no such curve, though single readings can be large; an effect the other way counts as inactive or inconclusive.

Screening CCOC(=O)[C@H](CCc1ccccc1)N[C@H]1CCCN2CCC[C@@H](C(=O)O)N2C1=O returned TDP1 cell CPT inactive and TDP1 cell noCPT inactive.
Screening CCCOc1ccccc1N/C(N)=N/c1nc(C)cc(C)n1 returned TDP1 cell CPT inconclusive, RORgamma inh inactive, IL1B secr inh inactive, TDP1 cell noCPT inconclusive, ELG1 DNA repair inconclusive and VP16 counter inconclusive.
Screening COc1ccc2c(c1)c1c(c(=O)n(-c3cccc(Cl)c3)c(=O)n1CC(=O)N1CCCC1)n2C returned TDP1 cell CPT 23µM and TDP1 cell noCPT inconclusive.
`Cc1ccc(OCCCN2C(=O)C(=O)c3cccc(C)c32)cc1` gave TDP1 cell CPT 7.31µM, RORgamma inh 7.94µM, IL1B secr inh inactive, TDP1 cell noCPT 14.6µM, ELG1 DNA repair inactive and VP16 counter 12.6µM.
For CN(CC(=O)NCc1cccnc1)S(=O)(=O)c1ccc(F)cc1 the results were TDP1 cell CPT inactive, RORgamma inh inactive, IL1B secr inh inactive, TDP1 cell noCPT inactive, ELG1 DNA repair inactive and VP16 counter inactive.
Screening O=C(Cn1c(=O)n(Cc2nc(-c3ccccc3)no2)c(=O)c2ccccc21)Nc1cccc(C(F)(F)F)c1 returned TDP1 cell CPT inconclusive and TDP1 cell noCPT 20.6µM.
CSC(=S)N/N=C(\C)c1ccc(Br)cc1 was read as TDP1 cell CPT inconclusive, RORgamma inh inactive, IL1B secr inh inactive, TDP1 cell noCPT 2.9µM, ELG1 DNA repair inactive and VP16 counter inactive.
For Cc1ccc(-c2nn(-c3ccccc3)cc2/C=N/n2c(-c3cccs3)n[nH]c2=S)cc1 the results were TDP1 cell CPT inactive, RORgamma inh inconclusive, TDP1 cell noCPT inactive, ELG1 DNA repair inactive and VP16 counter inactive.
`Cc1nc(S/C(=C/c2ccc(-c3ccc(Cl)cc3)o2)C(=O)O)n[nH]1` gave TDP1 cell CPT inconclusive, RORgamma inh 1.41µM, IL1B secr inh inactive, TDP1 cell noCPT inconclusive, ELG1 DNA repair inactive and VP16 counter 2.82µM.
Screening COc1cc(CN2CC(=O)N(c3ccc(C)cc3)C2=S)cc(OC)c1OC returned TDP1 cell CPT inconclusive, RORgamma inh inactive, IL1B secr inh inactive, TDP1 cell noCPT 26µM, ELG1 DNA repair inconclusive and VP16 counter inactive.
For CC(C)(C)CC(C)(C)c1ccc(O)c(-n2nc3ccccc3n2)c1 the results were TDP1 cell CPT inactive, RORgamma inh inactive, TDP1 cell noCPT inactive and VP16 counter inactive.
CSc1ccccc1C(=O)NCCS(=O)(=O)N1CCN(c2ccc(F)cc2)CC1 was read as TDP1 cell CPT inconclusive, IL1B secr inh inactive, TDP1 cell noCPT inconclusive and ELG1 DNA repair inconclusive.
For CCn1c(SCC(=O)Nc2ccc3c(c2)OCCO3)nnc1C1CC1 the results were TDP1 cell CPT inactive, RORgamma inh inactive, IL1B secr inh inactive, TDP1 cell noCPT inactive, ELG1 DNA repair inactive and VP16 counter inactive.
For CCOc1cccc(C(=O)NC(=S)Nc2cccnc2)c1 the results were TDP1 cell CPT inactive, RORgamma inh 14.1µM, IL1B secr inh inactive, TDP1 cell noCPT inconclusive, ELG1 DNA repair inconclusive and VP16 counter inconclusive.
`C(=C\c1cccc2ccccc12)/c1nnc(-c2cccs2)o1` gave TDP1 cell CPT 29µM, RORgamma inh inactive, IL1B secr inh inactive, TDP1 cell noCPT inconclusive, ELG1 DNA repair inactive and VP16 counter inactive.
CS(=O)(=O)c1ccc(C(=O)N2CCN(C(=O)c3ccco3)CC2)cc1 was read as TDP1 cell CPT inactive, IL1B secr inh inactive, TDP1 cell noCPT inactive and ELG1 DNA repair inactive.
For Cc1ccc(CN2CCC(Oc3cccc(C(=O)NCc4cccnc4)c3)CC2)o1 the results were TDP1 cell CPT inconclusive, RORgamma inh inactive, IL1B secr inh inactive, TDP1 cell noCPT inactive, ELG1 DNA repair inactive and VP16 counter inactive.
COc1ccc(OC)c(S(=O)(=O)Nc2cccc(F)c2)c1 was read as TDP1 cell CPT inactive, RORgamma inh inactive, IL1B secr inh inactive, TDP1 cell noCPT inactive, ELG1 DNA repair inactive and VP16 counter inactive.
`CN(C)Cc1ccc(CNC(=O)COc2ccc3ccccc3c2)cc1` gave TDP1 cell CPT inactive, RORgamma inh inactive, IL1B secr inh inactive, TDP1 cell noCPT inconclusive, ELG1 DNA repair inconclusive and VP16 counter inactive.
Cc1ccc(CNc2nc(-c3ccco3)nn2S(=O)(=O)c2ccc3ccccc3c2)cc1 was read as TDP1 cell CPT inactive and TDP1 cell noCPT inactive.
Clc1ccc(C2=NNC(=NCc3ccc4c(c3)OCO4)SC2)cc1 was read as TDP1 cell CPT 10µM, RORgamma inh inconclusive, IL1B secr inh inconclusive, TDP1 cell noCPT 5.8µM, ELG1 DNA repair inconclusive and VP16 counter inconclusive.
`CC(C)(C)c1ccc(C(=O)NCC(=O)OCc2cc(=O)n3nc(C4CC4)sc3n2)cc1` gave TDP1 cell CPT inactive and TDP1 cell noCPT inactive.
`Cc1ccccc1NC(=O)CSc1nc(-c2ccccc2C)nc2cc(=O)[nH]n12` gave TDP1 cell CPT inactive and TDP1 cell noCPT inconclusive.
Cc1c(NC(=O)Nc2cccc(C(F)(F)F)c2)c(=O)n(-c2ccccc2)n1C was read as TDP1 cell CPT inactive, RORgamma inh inactive, IL1B secr inh inactive, TDP1 cell noCPT inactive, ELG1 DNA repair inactive and VP16 counter inactive.
Screening COc1ccc(C(=O)OCC(=O)NCC2CCCCC2)cc1F returned TDP1 cell CPT inconclusive, IL1B secr inh inactive, TDP1 cell noCPT inactive and ELG1 DNA repair inactive.
`O=C(/C=C/c1ccco1)Nc1ccc2nc3n(c(=O)c2c1)CCCC3` gave TDP1 cell CPT inconclusive, RORgamma inh inactive, IL1B secr inh -51, TDP1 cell noCPT inactive, ELG1 DNA repair inactive and VP16 counter inactive.
`C=CC[C@H](CC(=O)NCCO)C(=O)N[C@H](COC(=O)[C@@H](CC=C)Cc1ccc(F)cc1)Cc1ccccc1` gave TDP1 cell CPT inconclusive, IL1B secr inh inactive, TDP1 cell noCPT inconclusive and ELG1 DNA repair inconclusive.
`Cn1c(=O)oc2cc(S(=O)(=O)N3CCCC(C(=O)Nc4nccs4)C3)ccc21` (stereo unspecified) gave TDP1 cell CPT inconclusive, RORgamma inh inactive, IL1B secr inh inactive, TDP1 cell noCPT 20.6µM, ELG1 DNA repair inactive and VP16 counter inactive.
For COc1ccc(OC)c(/C=C/c2cc3ccccc3c[n+]2C)c1 the results were TDP1 cell CPT 2.8µM and TDP1 cell noCPT 2µM.
`CC(=O)Nc1nc2ccccc2n1Cc1ccccc1C` gave TDP1 cell CPT 9.2µM, RORgamma inh 2µM, IL1B secr inh inconclusive, TDP1 cell noCPT 13µM, ELG1 DNA repair inactive and VP16 counter 3.2µM.
`N#Cc1ccccc1OCC(=O)OCC(=O)Nc1ccc2c(c1)OCO2` gave TDP1 cell CPT inactive, IL1B secr inh inactive, TDP1 cell noCPT inactive and ELG1 DNA repair inactive.
